# HP1b chromo inh: HTS for Inhibitors of HP1-beta Chromodomain Interactions with Methylated Histone Tails; AlphaScreen HP1-beta / biotin-H3K9me3 peptide binding; Potency, µM (highest dose often 114 µM), for inactives: top-dose activity change, negative = inhibition, actives largely listed as inhibitors; Chromobox protein homolog 1 (Homo sapiens), P83916; 0.56% of 390,000 active; further: potency means the concentration at half of the fitted maximal effect; nearly all actives have a fitted effect of over 70% in size
# Target sequence (P83916 whole entry, looked up): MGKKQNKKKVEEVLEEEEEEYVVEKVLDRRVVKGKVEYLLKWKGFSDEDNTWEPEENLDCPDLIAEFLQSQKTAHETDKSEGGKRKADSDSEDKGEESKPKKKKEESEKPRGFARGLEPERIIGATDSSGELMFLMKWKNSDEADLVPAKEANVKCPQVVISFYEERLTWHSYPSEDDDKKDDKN
#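 AlphaScreen: HP1-beta (50 nM) preformed 30 min with biotin-H3(1-18)K9me3 peptide (50 nM) in PBS pH 7.4, 0.01% Tween-20. Compound added for 30 min at RT, then streptavidin donor/nickel chelate acceptor beads (10 ug/mL) for 30 min.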
# TDP1 inh: qHTS Assay for Inhibitors of Tyrosyl-DNA Phosphodiesterase (TDP1); Potency, µM (top dose mostly 130 µM), without a hit: top-dose activity change, negative = inhibition, most hits filed as inhibitors; 0.28% of 350,000 active; Tyrosyl-DNA phosphodiesterase 1 (Homo sapiens), Q9NUW8; recombinant TDP1, AlphaScreen DNA substrate cleavage; further: potency means the concentration at half of the fitted maximal effect; on the % scale 0 is the no-effect control and ±100 the full control effect; nearly all actives have a fitted effect of over 40% in size
#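 Enzyme-compound mixtures sat 15 min at room temperature, followed by a 5 min reaction with 15 nM final substrate and 10 min with AlphaScreen beads. Recombinant human Tdp1 was used at 1 nM final.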
# Six1-Eya2 inh: qHTS Assay for Inhibitors of the Six1/Eya2 Interaction; 0.56% of 360,000 active; AlphaScreen GST-Six1/His-Eya2 binding, biochemical; active compounds read low; Homeobox protein SIX1 (Homo sapiens) + Protein phosphatase EYA2 (Homo sapiens), …; activity change, % (test concentration not listed); in the data active means activity change below about -65%; inconclusive means mostly about -30% to -63%; further: on the % scale 0 is the no-effect control and ±100 the full control effect
#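 AlphaScreen luminescence read after one hour at 37 °C in darkness. Pin-transferred compounds met GST-Six1 and His-Eya2 protein (5X stock 250 nM/500 nM) plus glutathione donor and Ni-chelate acceptor beads (5X, 50 ug/mL).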
# BAZ2B inh: qHTS Assay for Inhibitors of BAZ2B; Bromodomain adjacent to zinc finger domain protein 2B (Homo sapiens), Q9UIF8; AlphaScreen BAZ2B-H3K14Ac peptide displacement; Potency, µM (top dose mostly 114 µM), for the others: at the top dose activity change, negative = inhibition, actives largely listed as inhibitors; 4.4% of 360,000 active; AID 504333, 2011; further: potency means the concentration at half of the fitted maximal effect; on the % scale 0 is the no-effect control and ±100 the full control effect; nearly all actives have a fitted effect of over 60% in size
#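 Complex of BAZ2B and biotin-H3K14Ac (50 nM apiece) forms over 30 min at RT, then faces library compounds up to 110 uM for another 30 min; AlphaScreen beads added, 20 min dark incubation, luminescence read.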
# JMJD2A Tudor inh: qHTS Assay for Inhibitors of JMJD2A-Tudor Domain; Lysine-specific demethylase 4A (Homo sapiens), O75164; AlphaScreen JMJD2A-Tudor / H3K4me3 peptide binding; Potency, µM (doses to about 114 µM), inactives show top-dose activity change, negative = inhibition, actives largely listed as inhibitors; 4.4% of 390,000 active; further: potency means the concentration at half of the fitted maximal effect; on the % scale 0 is the no-effect control and ±100 the full control effect; nearly all actives have a fitted effect of over 50% in size
# CtBP-E1A inh: qHTS Assay for Inhibitors of the CtBP/E1A Interaction; AlphaScreen GST-E1A/His-CtBP binding, 1536-well; active compounds read low; activity change, % (concentration not given with the values); 0.49% of 340,000 active; in the data active means activity change below about -65%; inconclusive means mostly about -30% to -63%; further: on the % scale 0 is the no-effect control and ±100 the full control effect
#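 In 5 uL wells, 23 nL compound meets equimolar GST-E1A and His-CtBP (5X stock 125 nM each) for 2 h, 37 °C. Beads (5X, 50 ug/mL) then 1 h, 37 °C, dark.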
# * marks the source's active call; other numbers are inactive results; ? = inconclusive; . = not tested or not shown; [ ] = another dose, or the depositor's remark. This is a sample that favours compounds with a hit; in the whole collection about 5.3% have one here. Unless noted, the call rests on the fitted dose curve; in most records, active means well fitted inhibition curve with a large enough effect; inconclusive means small, poorly fitted or top-dose-only effect; inactive means no such curve, though single readings can be large or run the other way.
SMILES,HP1b chromo inh,TDP1 inh,Six1-Eya2 inh,BAZ2B inh,JMJD2A Tudor inh,CtBP-E1A inh
S=c1[nH]nc(CSCCOc2ccccc2)o1,36%,11%,-2,-17%,-17%,-23
COc1cccc(C)c1NC(=O)C(OC(=O)CNC(=O)c1ccccc1)c1ccccc1 (stereo unspecified),.,1%,.,.,-9%,.
CCOC(=O)c1c(C)[nH]c(C(=O)COC(=O)COc2ccccc2C=O)c1C,-13%,0%,-8,-36%,45µM*,3
O=C(Cn1cc2c(n1)CCCC2)NC1CCCCCC1,14%,4%,5,10%,-13%,4
CC(C)(C)OC(=O)n1cccc1/C=C1\c2ccccc2C(=O)N1c1ccccc1,-37%,.,0,.,63µM*,1
Cn1c(=O)n(-c2ccc(Br)cc2F)c(=O)c2sc3ccccc3c21,54%,6%,.,2%,-5%,.
Cc1ccc(-n2ccnc2SCC(=O)N(CC(C)C)C2CCS(=O)(=O)C2)c(C)c1 (stereo unspecified),-18%,-3%,-1,-30%,20µM*,4
COc1ccc(/C=N/n2c(C)nc3ccccc3c2=O)cc1OC,8%,.,9,2%,-19%,-1
COc1cc2nc(C3CCC3)nc(N3CCN(c4ccccn4)CC3)c2cc1OC,-16%,5%,0,50µM*,?,-4
O=C1c2cccc3cccc(c23)C(=O)N1CC1CCN(CC(O)COc2ccc3ccccc3c2)CC1 (stereo unspecified),?,6%,-26,?,13µM*,-27
Cn1nccc1/C=C(/C#N)S(=O)(=O)c1ccccc1,-10%,7%,1,3%,40µM*,6
Cc1cccc(/C=N/n2c(-c3cc(-c4ccccc4)n[nH]3)n[nH]c2=S)c1,?,5%,-18,-39%,79µM*,-8
Cc1ccc(-c2cc3nccc(-c4cc([N+](=O)[O-])ccc4O)n3n2)cc1,14%,6%,.,?,-18%,.
COc1ccc(CCN2CC(C(=O)NCCc3cnn(C)c3)CCC2=O)cc1 (stereo unspecified),22%,0%,5,-5%[57.1 µM],20µM*,2
CCc1cc(=O)oc2c3c(c(Cl)cc12)OCN(Cc1cccc(OC)c1)C3,40%,5%,.,-7%,-21%,.
O=C(NC1CCCCC1)c1sc(=S)n2c1[nH]c(=O)c1ccccc12,?,2%,-1,?,56µM*,0
Cc1ccc(Cl)cc1N1CCN(C(=O)Cn2nc(C)n3c(cc4sccc43)c2=O)CC1,27%,-1%,.,-3%,-15%,.
CCN(CC)S(=O)(=O)c1ccc2c(c1)N(CC(=O)NCCCN1CCN(c3ccc(OC)cc3)CC1)C(=O)CO2,10%,2%,.,-15%,-15%,.
COc1ccc(-n2c(-c3ccc(Cl)cc3Cl)n[nH]c2=S)c(OC)c1,4%,.,-1,-31%,13µM*,1
Cc1cccc(NC(=O)CSc2c(C)cnc3c2c(=O)n(C)c(=O)n3C)c1C,43%,-3%,.,1%,-9%,.
O=C(CCn1cccc1)NCc1ccc2c(c1)OCO2,?,?,-6,50µM*,?,-12
CCOc1ccc(NC(=S)NCCCN2CCN(c3ccc(OC)cc3)CC2)cc1,-5%,5%,-12,35µM*,?,-15
CCc1cc(-c2n[nH]c(=S)n2-c2cccc(C)c2)cs1,-1%,10%,-1,-37%,32µM*,-7
COc1ccc(-c2ccc(OC)c([C@H]3[C@@H]4C=CCC[C@@]4(C)C(=O)N3Cc3ccccc3)c2)cc1OC,-1%,5%,-23,?,?,-8
C/C(=N\NC(=O)c1ccco1)c1cc2ccccc2o1,20%,5%,-10,-32%,-4%,0
C#CCOCCOCCOCCNc1nc(N2CCN(C(=O)[C@H](CCCCN)n3cc(CCCC)nn3)CC2)nc(N2CCN(C(=O)[C@H](Cc3ccc(O)cc3)n3cc(CCO)nn3)CC2)n1,-19%,-3%,4,?,79µM*,0
